The list is not random: actives were taken first. Their share in the collection is about 4.5%.
hcDAF12 agonist = H. contortus DAF-12 nuclear receptor activators, primary screen, cell-based, luminescence, HEK293, lit1-tk-luc reporter | activation, % at 6.8 µM | HEK293 hcDAF-12 lit1-tk-luc reporter; 0% DMSO, 100% Δ7-dafachronic acid | hit rate 1.4% among 370,000;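 active = activation above the mean of all tested compounds plus 3 SD, cut at about 5.5% in these data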;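 note: 100% = response to 3 µM Δ7-dafachronic acid high control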
hgDAF-12 ag = H. glycines DAF-12 receptor agonists, primary screen, cell-based, luminescence, HEK293, GAL4 fusion, UAS-luciferase. Nuclear hormone receptor DAF-12 (Heterodera glycines), GAL4 fusion. HEK293 GAL4-hgDAF12 UAS-luciferase reporter, agonist luminescence; normalized to butyrate control. activation, % at 6.8 µM. hit rate 1.8% among 370,000. AID 687014, 2013;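 active = activation above a cutoff set at the mean of all screened compounds plus 3 SD, cut at about 10% in these data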;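 note: 0% = DMSO wells and 100% = sodium butyrate wells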
DAX1 inh-1 = DAX1 (NR0B1) inhibitors, primary screen, cell-based, HEK293, Gal4-DAX1, luciferase luminescence. HEK293 Gal4-DAX1 luciferase reporter. hit rate 0.99% among 340,000. inhibition, % at 6.75 µM. AID 504766, 2011;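 active = inhibition above the mean over all tested compounds plus 3 SD, cut at about 4.2% in these data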;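 note: 0% = DAX1-transfected cells with DMSO and 100% = empty-vector control cells with DMSO; inhibition shows as a rise in luminescence from relieved DAX1 repression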
Target sequence (P51843 207-470 limits assumed): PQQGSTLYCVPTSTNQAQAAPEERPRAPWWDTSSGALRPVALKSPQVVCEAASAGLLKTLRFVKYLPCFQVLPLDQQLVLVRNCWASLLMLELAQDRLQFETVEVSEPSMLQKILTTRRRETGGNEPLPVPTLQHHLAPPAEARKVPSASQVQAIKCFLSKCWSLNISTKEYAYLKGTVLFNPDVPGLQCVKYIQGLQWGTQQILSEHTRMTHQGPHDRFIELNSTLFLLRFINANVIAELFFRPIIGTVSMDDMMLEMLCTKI
ssDAF-12 act = S. stercoralis DAF-12 nuclear receptor activators, primary screen, cell-based, luminescence, HEK293, GRIP1 co-expression, lit1-tk-luc | HEK293 ssDAF-12/GRIP1 lit1-tk-luc reporter; % of 3 µM dafachronic acid response | activation, % at 6.8 µM | hit rate 1% among 370,000 | AID 652126, 2013;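 active = activation above the mean over all tested compounds plus 3 SD, cut at about 0.9% in these data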;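 note: 0% = DMSO-only wells and 100% = 3 µM delta7-dafachronic acid wells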
DAX1 inh-2 = DAX1 (NR0B1) inhibitors on StAR promoter, primary screen, cell-based, luminescence, SF-1 (NR5A1), full-length DAX-1; hit rate 1.1% among 370,000; HEK293T StAR-luciferase reporter, SF-1/DAX-1 repression relief; AID 652010, 2013; inhibition, % at 6.8 µM;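 active = inhibition above the mean over all tested compounds plus 3 SD, cut at about 3.6% in these data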;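 note: 0% = DAX-1 cells with DMSO and 100% = cells lacking DAX-1 with DMSO; higher inhibition means more luminescence from relief of DAX-1 repression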
FXN GAA850 act = FXN promoter activators, primary screen, cell-based, luciferase luminescence, HEK293 lucGAA850 | HEK293 lucGAA850 FXN promoter luciferase reporter, 24 h; percent of 10 µM SAHA response | activation, % at 6 µM | hit rate 0.56% among 360,000;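 active = activation above the average of all compounds screened plus 3 SD, cutoff fixed separately per campaign, cut at about 7.5% in these data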;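 note: 0% = DMSO wells and 100% = 10 µM SAHA wells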
DAX1 conf = DAX1 (NR0B1) inhibitors relieving SF-1 repression, confirmation, cell-based, luminescence, HEK293T, full-length DAX-1, SF-1 activated StAR promoter | shares compounds with DAX1 inh-2 | HEK293T StAR-promoter luciferase reporter, SF-1/DAX-1 repression | inhibition, % at 6.8 µM | hit rate 87% among 2,400 | AID 652134, 2013;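 active = inhibition above the average of every tested compound plus 3 SD, cut at about 3.8% in these data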;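 note: 0% = DAX-1 cells with DMSO and 100% = no DAX-1 control cells with DMSO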
SF1 AF2mut Luc = StAR reporter signal changes without DAX1, counter-screen for DAX1 inhibitor project, cell-based, luminescence, AF-2 mutant SF-1, transactivation; shares compounds with DAX1 inh-2; HEK293 StAR-luciferase, SF-1 AF2 mutant; hit rate 78% among 2,400; inhibition, % at 6.8 µM;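 active = inhibition above the mean of all tested compounds plus 3 SD, cut at about 3% in these data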;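 note: 0% = DAX-1 transfected cells with DMSO and 100% = cells without DAX-1 with DMSO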
LXR ag = LXR agonists, Gal4 luciferase reporter, confirmation, counter-screen for hcDAF-12 agonist project, cell-based, luminescence, HEK293, H. contortus campaign; shares compounds with hcDAF12 agonist; HEK293 Gal4-LXR tk-luc reporter, 24 h; normalized: DMSO 0%, positive control 100%; activation, % at 6.8 µM; 3,400 tested, under 10 active;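 active = mean percent activation of the reporter above a cutoff set as the average over tested compounds plus their standard deviation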
Target sequence (P55055 whole entry, looked up, the tested form may be a part): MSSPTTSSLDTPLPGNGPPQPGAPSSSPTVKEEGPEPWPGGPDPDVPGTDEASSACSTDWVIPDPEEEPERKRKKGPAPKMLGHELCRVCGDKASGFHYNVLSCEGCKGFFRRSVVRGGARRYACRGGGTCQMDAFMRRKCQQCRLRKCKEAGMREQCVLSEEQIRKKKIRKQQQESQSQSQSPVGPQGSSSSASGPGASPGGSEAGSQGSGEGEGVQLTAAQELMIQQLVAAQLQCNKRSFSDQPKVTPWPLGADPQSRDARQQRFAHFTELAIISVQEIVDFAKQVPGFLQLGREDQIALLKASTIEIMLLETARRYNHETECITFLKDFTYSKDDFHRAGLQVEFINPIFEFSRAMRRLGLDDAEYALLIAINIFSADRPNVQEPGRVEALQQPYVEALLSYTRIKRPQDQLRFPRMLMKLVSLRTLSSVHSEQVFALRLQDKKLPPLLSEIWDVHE
hcDAF12 ag = H. contortus DAF-12 receptor agonists, confirmation, cell-based, luminescence, HEK293, lit1-tk-luc, triplicate. shares compounds with hcDAF12 agonist. HEK293 hcDAF-12 lit1-tk-luc reporter; % of Δ7-dafachronic acid response. activation, % at 6.8 µM. hit rate 61% among 3,400;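 active = mean activation across triplicate tests above the threshold derived from the earlier primary screen, cut at about 5.5% in these data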;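 note: 0% = DMSO only wells and 100% = 3 µM Δ7-dafachronic acid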
* = called active by the depositor; nt = not tested or not shown; ! = not confirmed by another sample.

SMILES	hcDAF12 agonist	hgDAF-12 ag	DAX1 inh-1	ssDAF-12 act	DAX1 inh-2	FXN GAA850 act	LXR ag	hcDAF12 ag	others
CCCC1(CC(C)CC)C(=O)NC(=O)NC1=O (centres undefined)	1.0	-3.4	1.1	-0.5	1.2	-0.5	nt	nt
Clc1ccccc1Nc1ncnc(-n2cccc2)n1	10.7*	13.0*	3.4	0.7	1.7	5.3	1.1	9.2*
Clc1ccccc1NC1=NCCCS1	0.2	0.7	-0.2	-0.9	0.3	0.4	nt	nt
c1ccc(-c2ccc(CN3Cc4ccccc4-n4nncc4C3)cc2)cc1	-2.6	-2.9	-1.8	-1.8	-3.9	-1.4	nt	nt
COc1ccc(Cl)cc1N=Cc1c(O)n(C)c(=O)n(C)c1=O	-2.5	4.0	-0.3	-1.3	-0.1	0.8	nt	nt
Cc1nc(C)c(C(=O)NN=Cc2ccc(N(CCCl)CCCl)cc2)s1	-1.3	-3.9	-1.3	-1.2	-1.8	-2.2	nt	nt
CN(C)c1ccc2c(c1)N=C(c1ccco1)OP2(=S)N1CCOCC1 (centres undefined)	7.6*	3.5	0.1	1.9*	1.3	3.4	0.1	2.5
COc1ccc(P2(=O)Nc3ccccc3N2)cc1	8.0*	5.5	0.1	1.4*	1.7	1.9	0.8	5.4
O=C(c1cc2cc(Cl)ccc2[nH]1)N1CCC2(CC1)OCCO2	6.4*	5.5	0.5	0.6	4.6*	3.7	nt	nt	DAX1 conf=3.4;SF1 AF2mut Luc=3.8*
OC(CN1CCCCC1)c1c[nH]c2ccccc12 (centres undefined)	8.0*	-0.1	2.1	-0.2	-0.3	0.3	-0.3	4.4
CS(=O)(=O)c1ccc(C2=C(CNC(=O)c3ccc([N+](=O)[O-])cc3)[C@H]3CC[C@@H](C2)N3CCOc2ccccc2)cc1	-1.3	-0.4	-2.1	-0.9	-0.6	-0.9	nt	nt
Nc1ccccc1N=Cc1c(O)n(CCC2=CCCCC2)c(=O)[nH]c1=O	9.6*	11.4*	2.7	0.6	3.3	6.3	-0.1	1.2
O=Cc1c(C(=O)O)n(Cc2ccccc2F)c2ccccc12	7.9*	0.4	1.1	0.1	0.1	-0.4	-0.2	4.7
c1ccc2c(CN3CCCCC3)c[nH]c2c1	2.5	2.7	-1.0	-0.3	1.1	1.4	nt	nt
CCN1C(=O)N(CC)C(=O)C2(Cc3ccccc3N3CCN(c4ccccc4)CC32)C1=O (centres undefined)	8.7*	9.7	nt	0.2	0.9	1.6	0.1	2.8
Cc1cccc(N=Nc2ccc(N(C)C)cc2)c1	8.7*	12.8*	1.3	1.0*	2.5	2.6	1.8	5.4
c1ccc2sc(NC3=NCCN3)nc2c1	9.3*	6.8	2.0	0.4	1.2	5.2	0.6	7.2*
O=c1c2ccccc2nc(CNc2ccccc2)n1-c1ccccc1	0.4	-0.2	-0.2	-1.2	0.1	1.4	nt	nt
CCCCn1c(=O)c(C(=O)Nc2ccccc2)c(O)c2ccccc21	7.1*	2.0	1.1	-0.4	-0.2	2.6	-0.1	7.6*
NNCc1ccccc1	3.1	1.7	0.3	-0.8	5.0*!	-0.2	nt	nt	DAX1 conf=1.9;SF1 AF2mut Luc=2.9*
O=C(N/N=C/c1c(O)n(CCC2=CCCCC2)c(=O)[nH]c1=O)c1ccccc1	2.2	6.5	0.4	-0.1	1.7	6.2	nt	nt
C=CCn1c(O)c(/C=C2\C=Nc3ccccc32)c(=O)[nH]c1=O	6.7*	1.3	nt	-0.2	-0.3	0.1	-0.2	4.6
CNC(=O)Oc1cccc(-c2cn3cc(Cl)ccc3n2)c1	15.4*	13.1*	-5.6	2.5*	5.8*	4.0	1.8	16.4*	DAX1 conf=14.0*;SF1 AF2mut Luc=5.1*
N#CC(C#N)=C(C#N)c1ccc(Nc2ccccc2)cc1	-0.7	-0.6	0.3	-1.1	-0.3	0.3	nt	nt
CCOS(C)(=O)=O	-1.8	-1.3	0.1	-1.0	-1.2	0.4	nt	nt
C/C(=N\NC(=O)c1ccccc1)c1c(O)n(C2CCCCC2)c(=O)[nH]c1=O	4.0	9.6	0.5	-0.5	6.0*	1.3	nt	nt	DAX1 conf=1.9;SF1 AF2mut Luc=2.2
C=C1[C@@H](C)C2[C@H](Cc3ccccc3)NC(=O)[C@]23[C@H](OC(C)=O)/C=C/[C@@](C)(O)C(=O)[C@@H](C)C/C=C/[C@H]3[C@@H]1O (some centres undefined)	0.6	-1.6	nt	0.0	13.1*	nt	nt	nt	DAX1 conf=17.2*;SF1 AF2mut Luc=-1.7
C=C1[C@@H](C)[C@H]2[C@H](Cc3ccccc3)NC(=O)[C@]23OC(=O)/C=C/[C@H](O)CCC[C@@H](C)C/C=C/[C@H]3[C@@H]1O	-1.9	-6.8	-1.9	-1.4	-3.9	-9.6	nt	nt
COC(=O)C1=C(c2ccc(OCc3ccccc3)cc2)C[C@@H]2CC[C@H]1N2C(=O)NCc1ccc([N+](=O)[O-])cc1	-1.8	0.3	2.1	-1.0	0.2	-10.3	nt	nt
COC(=O)C1=C(c2ccc(F)cc2F)C[C@@H]2CC[C@H]1N2C	-1.8	1.7	2.2	-1.1	-0.2	-0.4	nt	nt
